In PubChem BioAssay AID598 (SRMLSC, 2007):
About 5,100 (6%) of roughly 85,000 compounds were called active. This is one part of a sample in which actives are shown more often than they occur.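 The calls were made as follows: active = viability at or below 40%; inactive = viability above 40%.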

Assay: H69AR cell viability reduction – human, 86K library, primary screen (AID 598);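 also: multidrug resistant small cell line overexpressing MRP-1 efflux transporter; 100% = mean luminescence of untreated control wells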
Details: H69AR lung tumor viability, ATP luminescence, 72 h; at 10 µM; active compounds read low

Row | Compound | viability
1 | O=C(Nc1cccc(F)c1)c1ccc(S(=O)(=O)N2CCCC2)cc1 | 84.8% (inactive)
2 | C=CCn1c(SCCOc2ccc(OC)cc2)nnc1C(NC(=O)c1ccc(OC)cc1)C(C)C (stereo not drawn) | 64% (inactive)
3 | O=C(N/N=C/C=C/c1ccccc1)C1CC1(c1ccccc1)c1ccccc1 (stereo not drawn) | 98.1% (inactive)
4 | Cc1cccc(Cn2c(N3CCN(c4ccccc4)CC3)nc3c2c(=O)n(C)c(=O)n3C)c1 | 72.4% (inactive)
5 | COc1cccc2c1OCC1COc3c(c(=O)n(C)c(=O)n3C)C21 (stereo not drawn) | 94.9% (inactive)
6 | CCCCCCOc1ccc(OC(=O)c2cccnc2)cc1 | 99.5% (inactive)
7 | CN(C)CCNC(CC(=O)Nc1ccc(Cl)c(Cl)c1)C(=O)O (stereo not drawn) | 99.7% (inactive)
8 | CCOc1c(Br)cc(/C=C2\C(=O)N(CCC#N)N=C2C)cc1OC | 26.2% (active)
9 | CC1=NN(c2cccc(Cl)c2)C(=O)C12CC(C)=C(C)CS2 (stereo not drawn) | 26.9% (active)
10 | O=C(NCc1ccco1)c1ccc(Cn2c(=O)c3sccc3n(Cc3ccc(F)cc3)c2=O)cc1 | 82.3% (inactive)
11 | Cc1ccc(C2CC(=O)NC(SCC(=O)OCc3ccccc3)=C2C#N)o1 (stereo not drawn) | 24.4% (active)
12 | O=C(CSC1=Nc2ccccc2C2=NC(CC(=O)NCc3ccco3)C(=O)N12)NCc1ccco1 (stereo not drawn) | 85.9% (inactive)
13 | CCOC(=O)C1=C(CN2CCc3ccccc32)NC(=O)NC1c1ccc(Cl)cc1 (stereo not drawn) | 48.1% (inactive)
14 | CC1CCN(S(=O)(=O)c2ccc(S(=O)(=O)NCc3ccco3)cc2)CC1 | 75.4% (inactive)
15 | CCOC(=O)c1cnc(SCC(=O)Nc2ccccc2C(=O)OC)nc1N | 87.2% (inactive)
16 | C=CCn1c(SCC(=O)NCc2ccccc2)nnc1-c1cc(Br)ccc1O | 87.8% (inactive)
17 | COc1ccc(OC)c(-n2cc3c(=O)n(C)c(=O)n(C)c3c2)c1 | 29.6% (active)
18 | CCOc1ccc(NC(=O)C2CCCN(C(=O)Nc3ccccc3)C2)cc1 (stereo not drawn) | 79.5% (inactive)
19 | COc1ccc(CN(CC(=O)NC2CCCC2)C(=O)CCC(=O)Nc2cc(C)on2)cc1 | 96.3% (inactive)
20 | CC(=O)Oc1ccc(NC(=O)CCC2CCCCC2)c(C(=O)O)c1 | 101% (inactive)
21 | COc1ccc(C2=NO[C@@H]3C(=O)N(Cc4ccccc4)C(=O)[C@H]23)cc1OC | 95.8% (inactive)
22 | COc1ccccc1N1CCN(C(=O)CN(Cc2ccc(Cl)cc2)S(C)(=O)=O)CC1 | 86.8% (inactive)
23 | CCCCCCc1cc2cc(-c3nnc(-c4ccccc4)o3)c(=O)oc2cc1O | 9.42% (active)
24 | NC(=O)c1sc2nc3c(c(-c4ccccc4)c2c1N)CCC3 | 73.2% (inactive)

Row | Compound | viability
25 | Clc1cccc(N=C2NN=C(c3ccc4c(c3)OCCO4)CS2)c1 | 1.44% (active)
26 | CCCc1nc2scc(-c3ccc(C)cc3)c2c(=O)n1N | 46.1% (inactive)
27 | CNC(=O)c1ccc2nc(NC(C)=O)sc2c1 | 99% (inactive)
28 | COC(=O)Cn1c2ccc(C)cc2c2nc(C)sc21 | 98.6% (inactive)
29 | O=C(COc1ccc(S(=O)(=O)NCc2ccccc2)cc1)N1CCOCC1 | 97.4% (inactive)
30 | O=c1c2ccccc2nc(CSc2nnnn2-c2ccccc2)n1-c1ccccc1 | 15.1% (active)
31 | COC(=O)c1ccccc1NC(=O)CN(Cc1ccc(Cl)cc1)S(C)(=O)=O | 60.9% (inactive)
32 | CCOc1ccc(S(=O)(=O)Nc2ccc(S(=O)(=O)Nc3cc(OC)ccc3OC)cc2)cc1 | 74.9% (inactive)
33 | Cc1cnc(NC(=O)CSc2nnc(C)s2)s1 | 81.4% (inactive)
34 | COC(=O)c1cccc(-n2[nH]nnc2=S)c1 | 87.1% (inactive)
35 | CCC(C)NC(=O)C1CCCN(C(=O)NC2CCCCC2)C1 (stereo not drawn) | 94.6% (inactive)
36 | C=CCOC(=O)C1=C(C)NC(SCC(=O)OCC)=C(C#N)C1c1ccc(C)cc1 (stereo not drawn) | 61.6% (inactive)
37 | NC(=O)C1(N2CCCCC2)CCN(C2CC(=O)N(Cc3ccc(N4CCCC4=O)cc3)C2=O)CC1 (stereo not drawn) | 100% (inactive)
38 | CN1CCN(CC(=O)Nc2sc3c(c2C#N)CCC(C(C)(C)C)C3)CC1 (stereo not drawn) | 2.42% (active)
39 | Cc1nn(Cc2ccccc2)c2c1C(c1ccccc1)C(C#N)=C(N)O2 (stereo not drawn) | 76.3% (inactive)
40 | Cc1ccccc1CSCCNC(=O)c1ccc(Cl)c(S(=O)(=O)N2CCOCC2)c1 | 24.7% (active)
41 | N#Cc1ccc(CSc2nnc(-c3ccccn3)n2-c2ccc(Cl)cc2)cc1 | 62% (inactive)
42 | CCn1c2ccccc2c2cc(NC(=S)N3CCOCC3)ccc21 | 20.1% (active)
43 | CCOC(=O)C1=C(O)CSC1=Nc1cccc(Cl)c1 | 91.2% (inactive)
44 | Cc1ccc(CN(N=Nc2nonc2N)c2nonc2N)c(C)c1 | 79.6% (inactive)
45 | C=CCn1c(N)c(S(=O)(=O)c2cccs2)c2nc3ccccc3nc21 | 76.4% (inactive)
46 | CCOC(=O)N1CCN(C(c2cccnc2)c2ccc3cccnc3c2O)CC1 (stereo not drawn) | 35.2% (active)
47 | CCCc1[nH]nc2c1C(c1ccc(Br)s1)C(C#N)=C(N)O2 (stereo not drawn) | 1.42% (active)
48 | CCCCCOC(=O)c1ccc(N2C(=O)C3C4C=CC(C4)C3C2=O)cc1 (stereo not drawn) | 95.1% (inactive)

Row | Compound | viability
49 | O=C1Nc2ccccc2C12Nc1ccccc1S2 (stereo not drawn) | 85.7% (inactive)
50 | c1ccc(Nc2nc(-c3ccncc3)cs2)nc1 | 86.7% (inactive)
51 | Cc1csc(NC(=O)NC2(C(F)(F)F)Oc3ccccc3O2)n1 | 22.9% (active)
52 | O=C(Nc1ccc(Cl)cc1)c1cc2nc(C3CC3)cc(C(F)(F)F)n2n1 | 79.5% (inactive)
53 | CCC1(C)Cc2c(sc3nc4n(c(=O)c23)CCCS4)CO1 (stereo not drawn) | 93.3% (inactive)
54 | CC(C)NC(=O)C(=O)NCCN1CCN(S(=O)(=O)c2ccc(Cl)cc2)CC1 | 94.6% (inactive)
55 | CCN1CC=C2C(C#N)=C(N)C(C#N)(C#N)[C@H](c3ccoc3)[C@H]2C1 | 84.8% (inactive)
56 | COc1ccccc1NC1=NC2(CCCC2)N=C(N)N1 | 91.5% (inactive)
57 | CC1=CC(C)(C)NC(=S)N1c1ccccc1 | 98.5% (inactive)
58 | CCCc1[nH]nc2c1C(c1ccc(OC(=O)c3ccco3)cc1)C(C#N)=C(N)O2 (stereo not drawn) | 97.7% (inactive)
59 | CC1(C)CC(CC(=O)O)C(=O)O1 (stereo not drawn) | 98% (inactive)
60 | COc1ccccc1NC(=O)CSc1nc2sc(C)c(C)c2c(=O)n1Cc1ccco1 | 58.9% (inactive)
61 | CCOC(=O)NCc1ccc2c(c1)OCO2 | 113% (inactive)
62 | CCOC(=O)C(=O)Nc1nc(-c2ccccc2)c(CC)s1 | 103% (inactive)
63 | Cc1cc(NC(=O)CCC(=O)N(CC(=O)NCC2CCCO2)c2ccccc2C)no1 (stereo not drawn) | 100% (inactive)
64 | Oc1c(Cl)cc(Cl)c(Cl)c1Cc1c(O)c(Cl)cc(Cl)c1Cl | 13.5% (active)
65 | COc1cccc2sc(Nc3nc(C)c(C(C)=O)s3)nc12 | 32.5% (active)
66 | COc1ccc(Cl)cc1C(=O)NCc1cn(C)nc1C | 86.1% (inactive)
67 | COc1ccc(N(CC(=O)NC2CCCCC2)C(=O)CNC(=O)c2ccco2)c(OC)c1 | 97.8% (inactive)
68 | CCOn1c(SC(C)C)nc2ccccc2c1=O | 103% (inactive)
69 | Cc1ccc(C)c(NC2=NCC(=O)N2c2ccc3c(c2)OCCO3)c1 | 100% (inactive)
70 | CCC(=O)NC(Nc1nc2ccc(C)cc2s1)(C(=O)OC)C(F)(F)F (stereo not drawn) | 82.5% (inactive)
71 | CCOC(=O)C1=C(CN2CCc3ccccc32)NC(=O)NC1c1cccc([N+](=O)[O-])c1 (stereo not drawn) | 16.4% (active)
72 | CCn1c(Cc2ccccc2)nnc1SCC(=O)Nc1ccccc1 | 90% (inactive)

Row | Compound | viability
73 | Cc1cc(Cl)c(S(=O)(=O)N(C)C)cc1OCC(N)=O | 96% (inactive)
74 | O=C(c1ccc2c(c1)OCO2)N1CCOCC1 | 96.2% (inactive)
75 | CCOC(=O)N1CCN(C(=O)CN(C2CCCCC2)S(C)(=O)=O)CC1 | 84.9% (inactive)
76 | CC(=O)N1CCN(CCN=CC2=C(O)CC(C)(C)CC2=O)CC1 | 101% (inactive)
77 | O=c1onc(-c2cccs2)n1Cc1ccccc1 | 95.9% (inactive)
78 | CCOc1ccc(Nc2oc(Cc3ccccc3)nc2C#N)cc1 | 78% (inactive)
79 | COc1ccccc1C(c1nnnn1C(C)(C)C)N1CCN(Cc2ccccc2)CC1 (stereo not drawn) | 85.2% (inactive)
80 | Cc1ccc(OCC(=O)N2CCN(C(=O)c3cccnc3)CC2)cc1 | 86.2% (inactive)
81 | Cc1cc(C)n(-c2nc(SCC(=O)N3CCCC3)c3c4c(sc3n2)CCCC4)n1 | 57.6% (inactive)
82 | COCCn1c(=S)[nH]c2cc(C(=O)NCCc3ccc(OC)c(OC)c3)ccc2c1=O | 78.1% (inactive)
83 | CC1CCN(C(=O)c2cc3nc(C4CC4)cc(C(F)(F)F)n3n2)CC1 | 97.6% (inactive)
84 | COc1cccc2cc(C(=O)N3CCN(C(=O)c4ccccc4)CC3)c(=O)oc12 | 89.3% (inactive)
85 | Cc1c(CCO)c(=O)n(-c2ccccc2)n1S(=O)(=O)c1ccc(F)cc1 | 75.6% (inactive)
86 | O=C(CSCc1c(F)cccc1Cl)NCC1CCCO1 (stereo not drawn) | 90.5% (inactive)
87 | COc1cc(-c2nc(-c3ccncc3)no2)cc(OC)c1OC | 88.6% (inactive)
88 | Cc1cccc(N2CCN(C(=O)c3cnn4c(C(F)F)cc(-c5ccccc5)nc34)CC2)c1C | 28.9% (active)
89 | COc1ccc(NC(=O)c2cccc(NC(=O)c3ccco3)c2)c(OC)c1 | 88.5% (inactive)
90 | COCCCn1c2nc3ccccc3nc2c2c(=O)n(Cc3ccc(Cl)cc3)c(C)nc21 | 64.8% (inactive)
91 | Cc1nc2cc(NC(=O)NCc3ccccc3)ccc2o1 | 95.1% (inactive)
92 | CC1(C)Cc2c(sc3nc(SCC(=O)NCc4ccccc4)n(-c4ccccc4)c(=O)c23)CS1 | 24.1% (active)
93 | COc1ccc(Nc2ncc(C(=O)N3CCN(c4ccccc4OC)CC3)c3ccccc23)cc1 | 80.8% (inactive)
